Where “and” joins values, the source holds several entries; their conditions need not be identical. Identical values can stand only once. Some compounds were tested as several samples or in several runs, with calls that do not always agree. Calls of active or inactive are those of the source.
Assays:
[1] = optical density shifts of acrAB sulA E. coli – strain DRC41, OD650, 48 h, E. coli filamentation inducer project, primary screen (AID 1152); settings: higher = more signal, called active from +8 up or from −8 down;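 also: E. coli MC1000 strain DRC41 lacking acrAB efflux pump and sulA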
[2] = probe aLefty1 binding on compound microarray – biochemical, small-molecule microarray, 635/667 nm fluorescence, primary screen (AID 1153); settings: higher = more signal;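 also: score merges spot fluorescence with signal-to-noise ratio from the scanned slide images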
[3] = plasmodial surface anion channel blockers, osmotic lysis – cell-based, P. falciparum Indochina, OD700, 1 h, primary screen (AID 1154); settings: P. falciparum Indochina infected RBC osmotic lysis, higher = more signal, called active from +8 up or from −8 down
[4] = plasmodial surface anion channel blockers, osmotic lysis – cell-based, P. falciparum Indochina, OD700, 2 h, primary screen (AID 1155);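 also: lysis reports solute entry through the parasite surface anion channel PSAC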; settings: P. falciparum Indochina infected erythrocytes, higher = more signal, called active from +8 up or from −8 down
[5] = changes in parasitized red cell lysis, either direction – P. falciparum Indochina, OD700, 3 h, PSAC antagonist project, primary screen (AID 1156); settings: P. falciparum-infected erythrocytes, osmotic lysis, higher = more signal, called active from +8 up or from −8 down
[6] = plasmodial surface anion channel blockers, osmotic lysis – cell-based, P. falciparum Indochina, OD700, 18 h, primary screen (AID 1157); settings: P. falciparum Indochina infected erythrocytes, osmotic lysis OD700, 18 h; higher = more signal, called active from +8 up or from −8 down
[7] = S6 kinase pathway phospho-S6 level changes – cell-based, A549, cytoblot, luminescence, serum-stimulated, primary screen (AID 1158); settings: 5 h, higher = more signal;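 also: serum-stimulated A549 lung adenocarcinoma cells; signal is phosphorylated S6 detected by cytoblot immunostaining with HRP secondary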
[8] = biological target: NADPH oxidase 2 (Homo sapiens) (UniProt P04839); assay: compounds shifting NOX2 Amplex Red fluorescence – cell-based, HEK293-NOX2, PMA-stimulated, NOX inhibitor project, primary screen (AID 1159); settings: 45 min, higher = more signal, called active from +8 up or from −8 down; also: test concentration not given here
Sequence of NADPH oxidase 2 (Homo sapiens) (P04839 whole entry, looked up): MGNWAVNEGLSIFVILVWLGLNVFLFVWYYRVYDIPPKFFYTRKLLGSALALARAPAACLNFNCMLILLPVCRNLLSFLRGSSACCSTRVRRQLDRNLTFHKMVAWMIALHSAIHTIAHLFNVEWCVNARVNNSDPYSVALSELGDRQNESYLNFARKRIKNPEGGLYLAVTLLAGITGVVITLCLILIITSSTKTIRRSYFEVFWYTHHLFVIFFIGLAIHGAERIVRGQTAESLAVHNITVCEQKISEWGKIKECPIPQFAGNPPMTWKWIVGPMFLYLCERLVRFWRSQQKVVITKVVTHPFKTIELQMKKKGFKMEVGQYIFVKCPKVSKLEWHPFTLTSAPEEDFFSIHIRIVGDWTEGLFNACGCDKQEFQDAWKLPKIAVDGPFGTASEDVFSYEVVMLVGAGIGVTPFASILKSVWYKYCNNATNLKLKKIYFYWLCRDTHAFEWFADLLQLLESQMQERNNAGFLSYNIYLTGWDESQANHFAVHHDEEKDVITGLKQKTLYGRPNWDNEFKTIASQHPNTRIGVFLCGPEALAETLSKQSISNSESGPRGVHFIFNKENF

[9] = biological target: NADPH oxidase 4 (Homo sapiens) (UniProt Q9NPH5); assay: compounds shifting NOX4 Amplex Red fluorescence – cell-based, HEK293-NOX4, tetracycline-induced, NOX inhibitor project, primary screen (AID 1160); settings: HEK293-NOX4, Amplex Red H2O2 fluorescence, 45 min; higher = more signal, called active from +8 up or from −8 down
Sequence of NADPH oxidase 4 (Homo sapiens) (Q9NPH5 whole entry, looked up): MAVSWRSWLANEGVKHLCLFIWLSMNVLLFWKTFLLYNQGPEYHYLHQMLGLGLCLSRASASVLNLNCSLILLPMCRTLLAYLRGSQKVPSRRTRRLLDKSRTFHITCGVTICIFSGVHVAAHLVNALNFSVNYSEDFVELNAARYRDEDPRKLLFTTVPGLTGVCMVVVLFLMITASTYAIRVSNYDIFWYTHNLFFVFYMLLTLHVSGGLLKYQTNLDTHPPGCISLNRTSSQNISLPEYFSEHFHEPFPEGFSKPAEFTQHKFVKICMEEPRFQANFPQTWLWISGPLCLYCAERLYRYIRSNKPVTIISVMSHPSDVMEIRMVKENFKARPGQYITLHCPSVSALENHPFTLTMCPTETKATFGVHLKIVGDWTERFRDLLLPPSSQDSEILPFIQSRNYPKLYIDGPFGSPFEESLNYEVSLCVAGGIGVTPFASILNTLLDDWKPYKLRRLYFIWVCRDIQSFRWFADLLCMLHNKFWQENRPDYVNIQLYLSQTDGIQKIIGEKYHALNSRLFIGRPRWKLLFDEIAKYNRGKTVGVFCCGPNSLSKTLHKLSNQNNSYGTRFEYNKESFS

[10] = biological target: NADPH oxidase 5 (Homo sapiens) (UniProt Q96PH1); assay: compounds shifting NOX5 Amplex Red fluorescence – cell-based, HEK293-NOX5, NOX inhibitor project, primary screen (AID 1161); settings: HEK293-NOX5, ionomycin, 45 min, higher = more signal
Sequence of NADPH oxidase 5 (Homo sapiens) (Q96PH1 whole entry, looked up): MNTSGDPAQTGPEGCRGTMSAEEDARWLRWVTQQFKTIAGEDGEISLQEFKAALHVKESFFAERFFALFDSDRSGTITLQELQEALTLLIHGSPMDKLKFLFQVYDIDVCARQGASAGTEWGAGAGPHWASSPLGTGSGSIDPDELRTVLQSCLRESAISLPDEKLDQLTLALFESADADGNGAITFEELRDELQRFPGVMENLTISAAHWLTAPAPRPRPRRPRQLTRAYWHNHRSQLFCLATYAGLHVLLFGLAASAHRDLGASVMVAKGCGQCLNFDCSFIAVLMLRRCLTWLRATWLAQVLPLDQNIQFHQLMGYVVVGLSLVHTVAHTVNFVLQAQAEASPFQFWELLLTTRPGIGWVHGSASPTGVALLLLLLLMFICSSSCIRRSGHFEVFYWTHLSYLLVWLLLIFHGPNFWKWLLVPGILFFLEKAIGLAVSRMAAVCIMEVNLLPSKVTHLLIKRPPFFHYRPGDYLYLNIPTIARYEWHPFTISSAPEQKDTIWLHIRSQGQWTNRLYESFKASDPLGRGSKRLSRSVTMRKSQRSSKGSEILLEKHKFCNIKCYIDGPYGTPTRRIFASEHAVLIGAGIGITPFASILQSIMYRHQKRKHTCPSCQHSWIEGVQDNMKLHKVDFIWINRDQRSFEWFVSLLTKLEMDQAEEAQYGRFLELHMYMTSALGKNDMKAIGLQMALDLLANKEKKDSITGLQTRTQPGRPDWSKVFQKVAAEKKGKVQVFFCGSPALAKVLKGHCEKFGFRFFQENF

[11] = compound effects on lung adenocarcinoma cell viability – A549, calcein-AM fluorescence, 48 h, basal, profiling panel (AID 1162); settings: higher = more signal; also: test concentration not given here
[12] = compound effects on differentiated 3T3-L1 adipocyte viability – cell-based, 3T3-L1 adipocytes, calcein-AM fluorescence, 48 h, basal, profiling panel (AID 1163); settings: 3T3-L1 adipocytes viability, higher = more signal; also: test concentration not given here
[13] = compound effects on hepatocellular carcinoma cell viability – HepG2, calcein-AM fluorescence, 48 h, basal, profiling panel (AID 1164); settings: higher = more signal; also: test concentration not given here
[14] = compound effects on multiple myeloma cell viability – MM1S, calcein-AM fluorescence, 48 h, basal, profiling panel (AID 1165); settings: higher = more signal;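 also: viability of MM1S multiple myeloma cells under basal unstimulated conditions; test concentration not given here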
[15] = calcein-AM signal in unstimulated myeloma cells – cell-based, calcein-AM fluorescence, 48 h, PK04 Diversity Set, profiling panel (AID 1166); settings: RPMI8226 myeloma viability, higher = more signal;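 also: cells grown under basal conditions without added stimulus; test concentration not given here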
[16] = JC-1 mitochondrial signal, unstimulated HepG2 cells – cell-based, JC-1 fluorescence, 24 h, 100 nL compound, profiling panel (AID 1167); settings: HepG2 mitochondrial potential, higher = more signal; also: test concentration not given here
[17] = JC-1 mitochondrial signal, unstimulated adipocytes – cell-based, JC-1 fluorescence, 3T3-L1 adipocytes, 24 h, 100 nL compound, profiling panel (AID 1168); settings: JC-1 mitochondrial fluorescence, higher = more signal, called active from +8 up or from −8 down; also: test concentration not given here
[18] = JC-1 mitochondrial signal, unstimulated myeloma cells – cell-based, JC-1 fluorescence, RPMI8226, 24 h, 100 nL compound, profiling panel (AID 1169); settings: JC-1 mitochondrial potential fluorescence, higher = more signal; also: test concentration not given here
[19] = JC-1 mitochondrial signal, unstimulated MM1S myeloma – cell-based, JC-1 fluorescence, 24 h, 100 nL compound, profiling panel (AID 1170); settings: MM1S mitochondrial potential, higher = more signal; also: test concentration not given here
[20] = resazurin metabolic signal in A549 cells – cell-based, resazurin fluorescence, 24 h, PK04 Diversity Set, profiling panel (AID 1171); settings: A549 viability, higher = more signal, called active from +8 up or from −8 down; also: test concentration not given here

SMILES | z-score [1] | composite z-score [2] | z-score [3] | z-score [4] | z-score [5] | z-score [6] | z-score [7] | z-score [8] | z-score [9] | z-score [10] | z-score [11] | z-score [12] | z-score [13] | z-score [14] | z-score [15] | z-score [16] | z-score [17] | z-score [18] | z-score [19] | z-score [20]
Cc1ccc(S(=O)(=O)N[C@H]2COC(=O)[C@@H](Cc3ccccc3)NC(=O)[C@@H](C)COC(=O)CC=C[C@@H]2C)cc1 | -0.193 (inactive) and 0.569 (inactive) | -0.232 and -0.0645 | 0.649 (inactive) and 1.51 (inactive) | 0.237 (inactive) and 0.491 (inactive) | 0.377 (inactive) and 1.9 (inactive) | 0.252 (inactive) and 0.148 (inactive) | 0.0356 and 0.201 | -0.34 (inactive) and 0.252 (inactive) | -0.302 (inactive) and -0.127 (inactive) | 0.189 and 0.00698 | 0.671 and -0.545 | -0.433 and 1.08 | 0.364 and -1.68 | -1.13 and 1.05 | -0.372 and -0.784 | 0.0571 and -0.176 | -0.517 (inactive) and -0.812 (inactive) | -0.259 and 0.107 | 0.242 and -1.28 | 0.0258 (inactive) and 0.392 (inactive)
C=CCN(CCCCC)C(=O)C1N(c2c(Cl)cccc2CO)C(=O)C2C(C(=O)O)C3C=CC21O3 (stereo not given) | -0.281 (inactive) and -0.118 (inactive) | -0.313 and 0.0547 | 1.02 (inactive) and 0.766 (inactive) | 0.078 (inactive) and 0.573 (inactive) | 0.418 (inactive) and 0.0852 (inactive) | 0.188 (inactive) and -0.058 (inactive) | 0.0308 and 0.765 | 0.871 (inactive) and 0.757 (inactive) | -1.02 (inactive) and -1.22 (inactive) | -0.554 and -0.2 | 0.91 and 0.677 | 1.58 and 0.498 | -0.841 and -0.469 | 1 and 0.892 | -1.09 | -0.828 and -1.37 | -0.438 (inactive) and -0.55 (inactive) | 0.0653 and 0.469 | 0.223 and 1.03 | -1.5 (inactive) and -1.33 (inactive)
C[C@@]1([C@@H](NC(=O)Cc2ccccc2)c2ccc(-c3ccccc3)cc2)C[C@H]1C1CCCCC1 | -1.01 (inactive) and -1.14 (inactive) and -2.63 (inactive) | 1.31 and 1.96 and -0.533 | 2.55 (inactive) and 0.584 (inactive) and 10.1 (active) | -0.208 (inactive) and 0.325 (inactive) and 1.68 (inactive) | 1.01 (inactive) and 1.19 (inactive) and 0.922 (inactive) | -1.51 (inactive) and 0.741 (inactive) and 0.644 (inactive) | 1.28 and -0.396 and -0.729 | -4.2 (inactive) and -0.505 (inactive) and -1.36 (inactive) | -5.91 (inactive) and -3.11 (inactive) and -1.7 (inactive) | -3.09 and 0.173 and 0.832 | -2.72 and -1.23 and -1.42 | 0.765 and -0.0714 and -0.863 | -2.87 and -0.861 and -0.802 | -2.91 and -1.81 and -2 | -4.81 and -1.41 and -1.24 | -3.9 and -0.895 and 0.848 | 0.111 (inactive) and -0.332 (inactive) and -1.75 (inactive) | -0.936 and -0.586 and -0.431 | -1.71 and 0.0165 and -1.06 | -0.609 (inactive) and 3.96 (inactive) and -0.816 (inactive)
C=CCN(Cc1ccccc1)C(=O)C1N(CCOCCO)C(=O)C2C(C(=O)O)C3C=CC21O3 (stereo not given) | 2.01 (inactive) and 0.924 (inactive) | 0.0429 and 0.101 | -0.451 (inactive) and 0.417 (inactive) | -1.31 (inactive) and -0.103 (inactive) | -1.39 (inactive) and -0.519 (inactive) | -1.71 (inactive) and 0.0394 (inactive) | 0.506 and 0.245 | 1.22 (inactive) and 0.583 (inactive) | -0.586 (inactive) and -2.52 (inactive) | 0.93 and -0.825 | 0.457 and -0.65 | 1 and 0.0853 | -0.475 and -1.46 | 0.443 and 1.02 | 0.953 and -1.25 | 0.341 and -0.0276 | 0.978 (inactive) and -0.925 (inactive) | 0.747 and 0.0424 | 1.26 and -0.0145 | -0.474 (inactive) and 0.0887 (inactive)
O=C1NC(=O)C2C1C=CC(C(O)c1ccc([N+](=O)[O-])cc1)N2Nc1ccc(Cl)cc1Cl (stereo not given) | 0.302 (inactive) and 1.01 (inactive) | 0.134 and 0.623 | 9.67 (active) and 3.11 (inactive) | 0.913 (inactive) and 0.168 (inactive) | 0.538 (inactive) and -0.138 (inactive) | -0.988 (inactive) and -1.28 (inactive) | 0.474 and 0.7 | 0.313 (inactive) and 0.609 (inactive) | -5.29 (inactive) and -4.55 (inactive) | -1.98 and -1.75 | 0.953 and 1.59 | 0.0938 and 0.263 | 0.949 and 1.79 | -0.251 and 0.596 | -0.194 and 0.932 | -0.115 and -0.654 | -0.833 (inactive) and -0.57 (inactive) | -0.314 and -0.905 | 0.319 and 2.28 | 0.303 (inactive) and 0.766 (inactive)

— PubChem BioAssay
